Among all 200,000 compounds or so, about 4,500 (2.2%) were called active. Inconclusive results (about 12%) are left out. This is one part of a sample in which actives are shown more often than they occur. Values without a mark were called inactive. Calls come from the whole dose curve; as a rule, active = well fitted inhibition curve with a large enough effect; inconclusive = small, poorly fitted or top-dose-only effect, or effect the other way; inactive = flat fitted curve, though single readings scatter.
Target: Cruzipain (Trypanosoma cruzi) (UniProt P25779)
Experiment: qHTS Assay for Promiscuous and Specific Inhibitors of Cruzain (without detergent); note: nearly all actives have a fitted effect of over 40% in size;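 for max response, negative = inhibition: plate controls were enzyme without inhibitor for no effect and buffer without enzyme for full effect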
Conditions: purified cruzain, Z-FR-AMC fluorescence, no detergent
In short: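 Detergent-free condition (0.00005% Triton X-100) in acetate buffer pH 5.5 with DTT. 1.5 nM enzyme and compound were pre-mixed 15 min, then 2 uM Z-FR-AMC substrate added; reaction progress from fluorescence change between first and third reads (60 s).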
Potency is the fitted concentration of half-maximal effect.

Cruzipain (Trypanosoma cruzi), sequence (P25779 123-467 limits assumed): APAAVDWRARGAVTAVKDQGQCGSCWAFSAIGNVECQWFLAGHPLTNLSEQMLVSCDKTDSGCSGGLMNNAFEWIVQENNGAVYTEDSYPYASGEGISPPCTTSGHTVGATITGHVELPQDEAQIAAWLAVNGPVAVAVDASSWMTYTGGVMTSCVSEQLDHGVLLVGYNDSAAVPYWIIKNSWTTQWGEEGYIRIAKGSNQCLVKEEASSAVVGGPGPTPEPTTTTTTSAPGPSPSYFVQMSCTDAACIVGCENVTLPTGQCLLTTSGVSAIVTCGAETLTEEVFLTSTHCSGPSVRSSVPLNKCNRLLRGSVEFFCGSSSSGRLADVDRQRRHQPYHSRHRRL

Structure (SMILES) | max response, negative = inhibition [%] | Potency
COc1ccc(-c2c(C)nn3c(N4CCC(C(=O)NCCC(C)C)CC4)cc(C)nc23)cc1OC | 4.69 | –
Cc1cc2c(c(=O)n1Cc1ccco1)C(c1ccccc1)C(C#N)=C(N)O2 (stereo not drawn) | -4.14 | –
CCCOC(=O)c1c(NC(=O)c2cc3nc(-c4ccc(OC)cc4)cc(C(F)(F)F)n3n2)sc2c1CCCC2 | 3.32 | –
O=[N+]([O-])c1ccc(N2CCN(S(=O)(=O)c3ccccc3)CC2)cc1N1CCc2ccccc2C1 | – | 7.94 µM (active)
CC(=O)Oc1ccc(C)cc1N1C(=O)c2ccc(C(=O)O)cc2C1=O | -6.79 | –
Cc1ccc(C)c(N2CCN(C(c3ccccc3)c3nnc(-c4ccccc4)o3)CC2)c1 (stereo not drawn) | -12.6 | –
CNc1nc(SC)nc(N(C#N)CC(=O)OC)n1 | – | 25.1 µM (active)
COC(=O)c1nc2ccccc2s1 | -9.6 | –
NS(=O)(=O)c1ccc(CCNC(=O)CCCCCn2c(=O)[nH]c3ccccc3c2=O)cc1 | -15.6 | –
CN(C)c1ccc(-n2cccc2/C=N/n2cnnc2)cc1 | -10.4 | –
CCOc1cccc(CNC(=O)c2ccc(N3CCCC3)c(NC(=O)Nc3ccccc3CC)c2)c1 | -7.71 | –
O=C(Nc1ccccc1)c1nnsc1S(=O)(=O)c1ccc(Cl)cc1 | -8.46 | –
COc1ccc(NC(=O)Cn2c(=O)n(CCC(C)C)c(=O)c3cccnc32)cc1Cl | -5 | –
CCOC(=O)C1=C(C)NC(C)=C(C(=O)OCC)C1c1ccccn1 | 6.72 | –
CC(C)(C)c1ccc(OCC(=O)N2CCC(c3nc4ccccc4s3)CC2)cc1 | -14.4 | –
COc1ccc(C2CC(c3cccs3)=NN2C(=O)COC(=O)c2cc3ccccc3cc2O)cc1OC (stereo not drawn) | – | 12.6 µM (active)
Cc1cccc(N(C)C(=O)CS(=O)(=O)c2cccc3nsnc23)c1 | -1.79 | –
COc1cc(C2c3c(oc4ccccc4c3=O)C(=O)N2c2nc(C)c(C)s2)ccc1O (stereo not drawn) | -4.14 | –
COc1ccccc1N1CCN(c2ncnc3onc(-c4cccc(Cl)c4)c23)CC1 | 9.06 | –
COc1cccc(CNc2nccn(-c3ccc(OC)c(OC)c3)c2=O)c1 | 4.88 | –
COc1ccc(-c2nc(C)c(CCNC(=O)c3ccc(C(F)(F)F)cc3)s2)cc1OC | 17.5 | –
CC(C)(C)n1nnnc1C(c1ccc2ncccc2c1)N1CCSCC1 (stereo not drawn) | – | 7.94 µM (active)
O=C(Nc1nc(-c2ccncc2)cs1)C1COc2ccccc2O1 (stereo not drawn) | -4.88 | –

— PubChem BioAssay AID1476 (National Center for Advancing Translational Sciences (NCATS), 2009)
